Screens: PubChem BioAssay, National Center for Advancing Translational Sciences (NCATS)
Most compounds without a hit are left out; they make up all but 9% or so of the library.
BAZ2B inh: BAZ2B (human) inhibition. Q9UIF8. AlphaScreen BAZ2B-H3K14Ac peptide displacement. Potency, µM (titrated, usually from 114 µM), for inactives: at the top dose activity change, negative = inhibition, most hits filed as inhibitors. 4.4% of 360,000 active. AID 504333; note: % is set by controls: 0 for no effect and ±100 for the full control effect; nearly all actives have a fitted effect of over 60% in size
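Protein-peptide AlphaScreen: BAZ2B 50 nM, b-H3K14Ac 50 nM, 1x PBS pH 7.4 + 0.01% Tween-20. Preincubation 30 min RT; cpd 30 min RT (top 110 uM); beads 20 min RT, light-protected.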
PLK1 PBD inh: PLK1 (human) polo-box domain binding inhibition. Plk1 PBD binding of FITC phosphopeptide, fluorescence polarization. P53350. AID 720504. Potency, µM, inactives show max response, negative = inhibition, hits mostly inhibitors. 2.8% of 360,000 active; note: series mostly up to about 57 µM; % is set by controls: 0 for no effect and ±100 for the full control effect; nearly all actives have a fitted effect of over 65% in size
HP1b binding inh: inhibitors of HP1-beta chromodomain binding to methylated histone tails; AlphaScreen HP1-beta / biotin-H3K9me3 peptide binding; Potency, µM (highest dose often 114 µM), inactives show at the top dose activity change, negative = inhibition, hits mostly inhibitors; 0.56% of 390,000 active; note: nearly all actives have a fitted effect of over 70% in size
Target sequence (P83916 whole entry, looked up): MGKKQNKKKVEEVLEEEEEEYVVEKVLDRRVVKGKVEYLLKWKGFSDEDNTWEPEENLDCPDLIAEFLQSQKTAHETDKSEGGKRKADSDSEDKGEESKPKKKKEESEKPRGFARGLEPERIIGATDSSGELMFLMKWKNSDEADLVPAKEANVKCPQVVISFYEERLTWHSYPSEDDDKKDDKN
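HP1-beta protein (50 nM final) preincubated 30 min at room temperature with biotinylated H3(1-18)K9me3 peptide (50 nM) in PBS pH 7.4, 0.01% Tween-20, then compound added for 30 min. AlphaScreen streptavidin donor/nickel chelate acceptor beads (10 ug/mL final), 30 min dark, luminescence read.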
JMJD2A Tudor inh: blocks the human JMJD2A Tudor domain. O75164. AlphaScreen JMJD2A-Tudor / H3K4me3 peptide binding. Potency, µM (top dose mostly 114 µM), for the others: at the top dose activity change, negative = inhibition, usual class: inhibitors. 4.4% of 390,000 active. AID 504339; note: % is set by controls: 0 for no effect and ±100 for the full control effect; nearly all actives have a fitted effect of over 50% in size
12-LOX inh: blocks human arachidonate 12S-lipoxygenase; P18054; purified 12hLO, xylenol orange hydroperoxide absorbance; Potency, µM (highest dose often 108 µM), for the others: at the highest dose activity change, negative = inhibition, hits mostly inhibitors; 1.1% of 580,000 active; note: % is set by controls: 0 for no effect and ±100 for the full control effect
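Hydroperoxide product was detected by ferrous iron/xylenol orange as the 573 to 405 nm absorbance ratio. Arachidonic acid at 40 uM (final) was turned over for 30 min at room temperature by 150 nM human 12hLO, pH 7.0 Hepes buffer, after 15 min compound preincubation.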
G9a inh: inhibitors of human histone lysine methyltransferase G9a; Q96KQ7; G9a H3K9 monomethylation, AlphaScreen, 2 h; Potency, µM (series often up to 102 µM), for inactives: at the highest dose activity, negative = inhibition, hits mostly inhibitors; 8.8% of 350,000 active; AID 504332; note: % is set by controls: 0 for no effect and ±100 for the full control effect; nearly all actives have a fitted effect of over 75% in size
Target sequence (Q96KQ7 913-1193 limits assumed): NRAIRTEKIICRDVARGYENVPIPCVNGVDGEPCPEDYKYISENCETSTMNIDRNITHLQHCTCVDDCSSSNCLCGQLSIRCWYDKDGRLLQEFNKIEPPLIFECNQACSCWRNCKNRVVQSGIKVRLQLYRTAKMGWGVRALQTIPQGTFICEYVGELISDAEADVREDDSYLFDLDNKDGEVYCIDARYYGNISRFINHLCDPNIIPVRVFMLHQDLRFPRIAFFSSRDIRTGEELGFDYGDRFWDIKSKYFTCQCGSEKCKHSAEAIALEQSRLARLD
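G9a (20 nM) preincubated 15 min RT with compounds, then 500 nM biotinylated H3K9 peptide and 20 uM SAM added; 2 h RT reaction. Monomethyl-H3K9 product detected by AlphaScreen with anti-H3K9me1 antibody, streptavidin donor and anti-rabbit IgG acceptor beads.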
Active calls of the source: *; ? = inconclusive; / = no result given; [ ] = another dose, or the depositor's remark. Calls come from the whole dose curve; as a rule, active = well fitted curve in the direction sought with a large enough effect; inconclusive = small, poorly fitted or top-dose-only effect, or another doubt; inactive = no such curve, though single readings can be large; an effect the other way counts as inactive or inconclusive. Potency is the fitted concentration of half-maximal effect.

SMILES	BAZ2B inh	PLK1 PBD inh	HP1b binding inh	JMJD2A Tudor inh	12-LOX inh	G9a inh
CCOc1ccc(N=Nc2c(N)[nH][nH]c2=O)cc1	?	-1%	-25%	79µM*	?	3.5µM*
COC(=O)C1=C(C(=O)OC)SC2(S1)C(C(=O)OC)=C(C(=O)OC)SC1=C2c2cc(C)ccc2NC1(C)C	?	3.4µM*	-81%	56µM*	?	?
Cc1ccc(CNc2ccc(N3CCOCC3)c(Cl)c2)cc1	40µM*	-7%	?	?	-59%	/
Cc1nnc(N/N=C/c2c[nH]c3ccccc23)[nH]c1=O	?	-4%	39%	-25%	-20%	/
O=C(NCc1n[nH]c(=S)n1-c1cccc(Cl)c1)c1ccc(S(=O)(=O)N2CCCC2)cc1	?	-8%	19%	89µM*	?	?
O=C(NNC(=S)Nc1ccc(Br)cc1)c1ccc(N2CCOCC2)c([N+](=O)[O-])c1	-26%	?	?	?	?	11µM*
CCc1ccc(NC(=O)Cn2c(=O)n(CCC(C)C)c(=O)c3cccnc32)cc1	7%	/	52%	-12%	-1%	-8%[59 µM]
Cc1cc(C)cc(Oc2coc3cc(O)ccc3c2=O)c1	-19%	0%	33%	-11%	0%	0%[0.501 µM]
Cc1cc(C)c2c(=O)c3c(oc2c1)C(=O)N(Cc1ccco1)C3c1ccc(F)cc1 (stereo not given)	2%	/	8%	-14%	-9%	3%[59 µM]
COc1ccc2oc(=O)c(C(C)=O)cc2c1	1%	1%	23%	-4%	0%	0%[12.7 µM]
COc1ccc(NC(=S)NCCSc2ccc(Cl)cc2)c(OC)c1	?	?	-21%	-33%	?	13µM*
CC1(C)CC(=O)C(C=NCCCN2CCOCC2)=C(O)C1	-2%	30µM*	3%	-9%[11.4 µM]	?	0%
Nn1c(SCC(=O)Nc2ccc3c(c2)OCO3)nnc1-c1cccc(Cl)c1	-9%	-3%	21%	-35%	0%	-11%[59 µM]
CCn1cc(C(=O)O)c(=O)c2cc(F)c(N3CCN(C(=S)NC(=O)c4ccc(OC)cc4)CC3)cc21	?	4%	36%	21%	0%	12%
CC(Sc1nc2ccccc2o1)C(=O)O (stereo not given)	-7%	-1%	37%	1%	0%	50µM*
COc1ccc(NC(=O)CSc2ccc3c(c2)OCCO3)cc1	/	?	13%[57 µM]	-9%	-21%	/
CCN(CC)c1cc(CCC(=O)NCc2cc(OC)ccc2OC)ccn1	/	/	/	/	62%	/
COc1ccc(-n2c(O)c(/C=N/NS(=O)(=O)c3cccc([N+](=O)[O-])c3)c3ccccc3c2=O)cc1OC	50µM*	22%	3%	?	?	40µM*
CC(C)c1nc(C#N)c(N2CCOCC2)o1	4%	-3%	15%	6%	0%	2%[59 µM]
Cc1ccc(SCc2c(C(=O)N/N=C/c3ccco3)nnn2-c2nonc2N)cc1	/	-4%	/	/	1%	/
COc1cccc(CN(Cc2cccnc2)S(=O)(=O)c2ccc(-n3cnnn3)c(C)c2)c1OC	?	0%	20%	?	?	25µM*
COc1ccc(N2C(=O)CC(SCCc3nc4ccccc4[nH]3)C2=O)cc1 (stereo not given)	-5%	-9%	30%	-7%	-31%	/
COc1ccc(OC)c(S(=O)(=O)ON2C(=O)c3ccccc3C2=O)c1	9%[0.457 µM]	12µM*	?	89µM*	0%	1.4µM*
NC(=O)c1cc2ccc(O)cc2oc1=NCc1ccccc1	1%	12µM*	25%	-3%	-24%	-10%[59 µM]
c1cc2c(cc1CN1CCN(C3CCCCCC3)CC1)OCO2	18µM*	4%	?	18µM*	?	10µM*
SMILES	BAZ2B inh	PLK1 PBD inh	HP1b binding inh	JMJD2A Tudor inh	12-LOX inh	G9a inh
c1ccc(NC2=Nc3cccc4cccc2c34)cc1	?	-4%	-14%	-13%[57.1 µM]	-9%	25µM*
CSc1ccc(NC(=O)Nc2ccc(C(=O)NCC(=O)O)cc2)cc1	50µM*	-17%	-16%	56µM*	?	35µM*
CNC(=O)[C@@]1(Cc2ccccc2)C=C[C@@H](C)N1C(C)=O	/	-1%	27%	-6%	28%	/
CCN1CCc2c(sc(NC(=S)NC(=O)c3ccccc3)c2C#N)C1	?	11µM*	?	50µM*	?	17%[0.0925 µM]
Cc1scc(C(=O)NCCC23CC4CC(CC(C4)C2)C3)c1-c1ccccc1	/	/	/	/	6%	/
COc1ccc(/C=C/c2nc3ccccc3c(=O)n2-c2cccc(C(F)(F)F)c2)cc1	2%	/	3%	-16%	2%	-1%[59 µM]
Cc1nc(N2CCN(Cc3ccccc3)CC2)nc2c1C(=O)CC(c1ccco1)C2 (stereo not given)	?	-6%	-10%	?	-14%	?
COCCNC(=S)NCc1ccc2[nH]c3c(c2c1)CCCC3	/	-12%	-18%	56µM*	?	45µM*
COc1cccc(N=Nc2ccc(O)c3ncccc23)c1	7.9µM*	-18%	?	18µM*	?	10µM*
O=C(c1ccc(C(F)(F)F)cc1)N1CCC(N2CCOCC2=O)CC1	/	/	/	/	8%[6.33 µM]	/
c1cc2[nH]snc2c2nc(C3CC3)nc12	1%	?	18%	-16%	-24%	?
O=C(O)C(C(=O)/C=C/c1ccco1)=C1SCCS1	50µM*	?	71µM*	56µM*	300%	?
COc1ccc(O[C@H]2C=C[C@@H](c3ccccc3)O[C@@H]2COC(=O)CC/C(C)=N/OC[C@@H](O)[C@H]2O[C@@H]3OC(C)(C)O[C@@H]3[C@H]2O)cc1	?	/	/	/	/	79µM*
COCC(=O)N1CCCn2cc(-c3cccc(C#N)c3)nc21	/	/	/	/	26%	/
COc1ccc(-n2c(/C=C/c3c(C)[nH]c4ccccc34)nc3ccccc3c2=O)cc1	-4%	/	10%	-10%	-16%	-9%[59 µM]
CSc1ccc(CCNC(=O)CCc2c(C)nc3ncnn3c2C)cc1	-15%	/	33%	-7%	-10%	1%[59 µM]
Cc1ccccc1C(=O)Nc1nnc(-c2ccc(F)cc2)o1	?	4%	53%	-18%	32%[57.4 µM]	-12%
